PubChem BioAssay (NCATS)
Several values for one entry are separate records, joined by “and”; a condition that tells them apart may be missing. Identical values can stand only once. Inconclusive results are not listed. Activity calls are given as the source filed them. Unless noted, calls come from the whole dose curve; as a rule, active = well fitted curve in the direction sought with a large enough effect; inconclusive = small, poorly fitted or top-dose-only effect, or another doubt; inactive = no such curve, though single readings can be large; an effect the other way counts as inactive or inconclusive.

How the values were obtained:
[1] = Cell Viability - LYMP2-003 (AID 965);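 note: cells exposed to compounds for 24 h before reading; nearly all actives have a fitted effect of over 50% in size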
Method in brief: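 Seed 2500 lymphoblastoid cells/well; incubate 5 hr, 37 C; add compounds; incubate 24 hr, 37 C; add CellTiter-Glo, 30 min RT; read luminescence. AC50 from Hill fit.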

[2] = Cell Viability - LYMP2-004 (AID 966); note: nearly all actives have a fitted effect of over 65% in size
Method in brief: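 Luminescent ATP read-out (CellTiter-Glo, 30 min RT) after 24 hr compound exposure at 37 C; 2500 lymphoblastoid cells/well, complete medium. Decrease in ATP = cytotoxicity; AC50 from standard Hill model.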

[3] = Cell Viability - LYMP2-005 (AID 967); note: series mostly up to about 92 µM
Method in brief: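 Acute cytotoxicity is scored as a concentration-dependent drop in intracellular ATP in human lymphoblastoid LYMP2-005 cells after 24 h compound treatment. ATP is quantified by luciferase luminescence, and AC50 is derived by Hill-equation modelling.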

[4] = Cell Viability - LYMP2-011 (AID 969);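 note: cells exposed to compound for 24 hours; nearly all actives have a fitted effect of over 60% in size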
Method in brief: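 Luminescent ATP read-out (CellTiter-Glo, 30 min RT) after 24 hr compound exposure at 37 C in human lymphoblastoid cells, 2500 cells/well. Decreasing ATP indicates cytotoxicity; AC50 from standard Hill fit.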

[5] = Cell Viability - LYMP2-013 (AID 970); note: series mostly up to about 92 µM; nearly all actives have a fitted effect of over 55% in size
Method in brief: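 CellTiter-Glo luminescence (cellular ATP) read after 30 min at RT. Cells: human lymphoblastoid line, 2500/well, 24 hr compound exposure at 37 C. Tetraoctylammonium bromide positive control; AC50 via standard Hill fit of qHTS titrations.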

[6] = Cell Viability - LYMP2-017 (AID 972);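 note: series mostly up to about 92 µM; cells exposed to compound for 24 hours at 37 °C; nearly all actives have a fitted effect of over 55% in size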
Method in brief: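 Luminescent ATP read-out (CellTiter-Glo, 30 min RT) reports viable cell number. Cells: human lymphoblastoid line, 2500 per well, 5 hr preincubation, 24 hr compound exposure at 37 C. AC50 is derived from qHTS concentration-response data using the standard Hill model.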

[7] = Cell Viability - LYMP2-019 (AID 973); note: nearly all actives have a fitted effect of over 55% in size
Method in brief: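 qHTS, 1536-well; 2500 cells/well; 5 hr pre-incubation, 24 hr compound exposure, 37 C; CellTiter-Glo added, 30 min RT; luminescence read; AC50 via standard Hill equation.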

[8] = Cell Viability - LYMP2-021 (AID 974);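 note: compound exposure lasts 24 hours at 37 °C; nearly all actives have a fitted effect of over 55% in size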
Method in brief: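 ATP luminescence (CellTiter-Glo, 30 min RT) after 24 h compound exposure at 37 C; 2500 human lymphoblastoid cells/well, 5 h settle beforehand. Cytotoxicity = concentration-dependent ATP drop, AC50 by Hill fit.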

[9] = Cell Viability - LYMP2-023 (AID 975)
Method in brief: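 CellTiter-Glo luminescence after 30 min at room temperature; decrease in intracellular ATP reflects toxicity. Cells: human lymphoblastoid line, 2500/well, 24 hr compound exposure at 37 C. AC50 fitted to standard Hill equation from concentration-response.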

[10] = Cell Viability - LYMP2-002 (AID 977); note: series mostly up to about 92 µM
Method in brief: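 Human lymphoblastoid cells, 2500/well, complete medium; 5 h 37 C settle; compound 24 h 37 C; CellTiter-Glo, 30 min RT; luminescence. Decrease in ATP = cytotoxicity; AC50 via Hill equation.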

[11] = Cell Viability - LYMP2-007 (AID 979);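 note: cells exposed to compound for 24 h before reading; nearly all actives have a fitted effect of over 60% in size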
Method in brief: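 qHTS cytotoxicity: 2500 cells/well, 5 hr 37 C settle, compound 24 hr 37 C, CellTiter-Glo 30 min RT, luminescence. Decrease in ATP = toxicity. AC50 by standard Hill equation; tetraoctylammonium bromide positive control.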

[12] = Cell Viability - LYMP2-014 (AID 983); note: series mostly up to about 92 µM; nearly all actives have a fitted effect of over 50% in size
Method in brief: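 2500 cells/well, 5 hr 37 C; cpd 24 hr 37 C, complete medium; CellTiter-Glo 30 min RT, luminescence; ATP loss = toxicity; AC50 via Hill eqn; tetraoctylammonium bromide positive control.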

[13] = Cell Viability - LYMP2-016 (AID 984)
Method in brief: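 Cells were seeded at 2500 per well and rested 5 hr before a 24 hr compound exposure at 37 C. Viability was then gauged as cellular ATP by luciferase luminescence, with AC50 values fitted to the Hill equation.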

[14] = Cell Viability - LYMP2-018 (AID 985); note: nearly all actives have a fitted effect of over 50% in size
Method in brief: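 2500 cells/well; 5 hr 37 C; cmpd 24 hr 37 C, complete medium; CellTiter-Glo 30 min RT; luminescence. Tetraoctylammonium bromide positive control. AC50 via Hill fit.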

[15] = Cell Viability - LYMP2-020 (AID 986)
Method in brief: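 qHTS, 2500 cells/well; 5 hr then 24 hr compound exposure, 37 C; CellTiter-Glo luminescence after 30 min RT; ATP decrease taken as cytotoxicity; AC50 via Hill equation; tetraoctylammonium bromide positive control.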

[16] = Cell Viability - LYMP2-026 (AID 989); note: nearly all actives have a fitted effect of over 50% in size
Method in brief: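 qHTS cytotoxicity: 2500 cells/well, 5 hr 37 C, compound 24 hr 37 C, CellTiter-Glo 30 min RT, luminescence. Tetraoctylammonium bromide positive control. AC50 via standard Hill fit.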

[17] = biological target: Retinoic acid receptor RXR-alpha (Homo sapiens) (UniProt P19793); assay: qHTS assay for small molecule agonists of retinoid X receptor alpha signaling (AID 588544; calls by dose curve)
Retinoic acid receptor RXR-alpha (Homo sapiens), sequence (P19793 whole entry, looked up): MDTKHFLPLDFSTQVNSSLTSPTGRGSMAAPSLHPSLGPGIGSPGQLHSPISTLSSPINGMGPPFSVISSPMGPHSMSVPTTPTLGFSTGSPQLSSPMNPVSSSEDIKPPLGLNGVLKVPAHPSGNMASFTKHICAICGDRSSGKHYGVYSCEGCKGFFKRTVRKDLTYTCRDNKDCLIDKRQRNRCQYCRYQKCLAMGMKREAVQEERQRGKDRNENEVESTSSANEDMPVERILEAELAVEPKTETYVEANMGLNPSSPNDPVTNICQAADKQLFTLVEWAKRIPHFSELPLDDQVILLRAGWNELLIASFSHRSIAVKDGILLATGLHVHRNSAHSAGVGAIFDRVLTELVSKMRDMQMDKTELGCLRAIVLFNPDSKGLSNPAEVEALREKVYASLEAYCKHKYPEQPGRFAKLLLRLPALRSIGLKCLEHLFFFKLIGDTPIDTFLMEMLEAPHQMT

[18] = qHTS assay for small molecule antagonists of retinoid X receptor alpha signaling (AID 588546); settings: HEK293T RXRa-UAS-bla, beta-lactamase ratio, antagonist mode; measured here: W530 green channel, cytotoxicity proxy;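 note: cells stimulated with 9-cis-retinoic acid as agonist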
Method in brief: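 Beta-lactamase reporter inhibition, read as CCF4 fluorescence ratio (ex 405, em 460/530 nm) after 2 h at RT. HEK293T UAS-bla cells, 2500/well, were stimulated with 9-cis-RA at 500 or 100 nM final alongside test compound for 18 h at 37 C.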

[19] = qHTS assay for small molecule disruptors of the mitochondrial membrane potential - 1 hr assay (AID 651754; calls by dose curve; note: nearly all actives have a fitted effect of over 35% in size)
Method in brief: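 Read-out: dye fluorescence at 490 nm ex/535 nm em (monomers) and 540 nm ex/590 nm em (aggregates) in HepG2 cells. Compound exposure 1 hr at 37C, followed by 30 min dye loading.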

[20] = qHTS assay for small molecule disruptors of the mitochondrial membrane potential - 5 hr assay (AID 651755; calls by dose curve; note: nearly all actives have a fitted effect of over 40% in size)
Method in brief: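 Read-out: ratiometric Mito-MPS fluorescence, green monomer (ex 490/em 535) vs red mitochondrial aggregate (ex 540/em 590). HepG2 cells treated 5 hr at 37C before 30 min dye loading.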

CCCCOCCOP(=O)(OCCOCCCC)OCCOCCCC
inactive: Potency [1] | Potency [2] | Potency [3] | Potency [4] | Potency [5] | Potency [6] | Potency [7] | Potency [8] | Potency [9] | Potency [10] | Potency [11] | Potency [12] | Potency [13] | Potency [14] | Potency [15] | Potency [16] | Potency [17] | Potency [19] | Potency [20]
2.76% and -5.2%: max response [18]

C1CCC2CCCCC2C1 (stereo not given)
-2.39%: max response [18]
inactive: Potency [1] | Potency [2] | Potency [3] | Potency [4] | Potency [5] | Potency [6] | Potency [7] | Potency [8] | Potency [9] | Potency [10] | Potency [11] | Potency [12] | Potency [13] | Potency [14] | Potency [15] | Potency [16] | Potency [17] | Potency [19] | Potency [20]

C=C(C)C#N
inactive: Potency [1] | Potency [2] | Potency [3] | Potency [4] | Potency [5] | Potency [9] | Potency [10] | Potency [11] | Potency [12] | Potency [14] | Potency [15] | Potency [17]
2.43% and -11.4%: max response [18]

C=CC(N)=O
-10.1% and 0.0016% and -8.94%: max response [18]
inactive: Potency [1] | Potency [2] | Potency [3] | Potency [4] | Potency [5] | Potency [6] | Potency [7] | Potency [8] | Potency [9] | Potency [10] | Potency [11] | Potency [12] | Potency [13] | Potency [14] | Potency [15] | Potency [16] | Potency [17] | Potency [19] | Potency [20]

C=C(C)C(=O)OCC1CO1 (stereo not given)
inactive: Potency [1] | Potency [2] | Potency [3] | Potency [4] | Potency [5] | Potency [6] | Potency [7] | Potency [8] | Potency [9] | Potency [10] | Potency [11] | Potency [12] | Potency [13] | Potency [14] | Potency [15] | Potency [16] | Potency [17] | Potency [19] | Potency [20]
-2.75%: max response [18]

Cc1cccc([N+](=O)[O-])c1
-5.54% and -8.46%: max response [18]
inactive: Potency [1] | Potency [2] | Potency [3] | Potency [4] | Potency [5] | Potency [6] | Potency [7] | Potency [8] | Potency [9] | Potency [10] | Potency [11] | Potency [12] | Potency [13] | Potency [14] | Potency [15] | Potency [16] | Potency [17] | Potency [19] | Potency [20]

ClC(Cl)=C(Cl)C(Cl)=C(Cl)Cl
-3.71% and -13.6%: max response [18]
inactive: Potency [1] | Potency [2] | Potency [3] | Potency [4] | Potency [5] | Potency [7] | Potency [9] | Potency [10] | Potency [11] | Potency [12] | Potency [14] | Potency [16] | Potency [17] | Potency [19] | Potency [20]

O=[N+]([O-])c1ccc(Cl)c(Cl)c1
-6.04%: max response [18]
inactive: Potency [1] | Potency [2] | Potency [3] | Potency [4] | Potency [5] | Potency [6] | Potency [7] | Potency [8] | Potency [9] | Potency [10] | Potency [11] | Potency [12] | Potency [13] | Potency [14] | Potency [15] | Potency [16] | Potency [17] | Potency [19] | Potency [20]

N#CCCCl
inactive: Potency [1] | Potency [2] | Potency [3] | Potency [4] | Potency [5] | Potency [6] | Potency [7] | Potency [8] | Potency [9] | Potency [10] | Potency [11] | Potency [12] | Potency [13] | Potency [14] | Potency [15] | Potency [16] | Potency [17] | Potency [19] | Potency [20]
2.8% and 0.773%: max response [18]

CC(C)(C)OO
-3.93% and -2.51%: max response [18]
inactive: Potency [1] | Potency [2] | Potency [3] | Potency [4] | Potency [5] | Potency [6] | Potency [7] | Potency [8] | Potency [9] | Potency [10] | Potency [11] | Potency [12] | Potency [13] | Potency [14] | Potency [15] | Potency [16] | Potency [17] | Potency [19] | Potency [20]

Brc1ccc(Oc2cc(Br)c(Br)cc2Br)c(Br)c1
inactive: Potency [1] | Potency [2] | Potency [3] | Potency [4] | Potency [5] | Potency [6] | Potency [7] | Potency [8] | Potency [9] | Potency [10] | Potency [11] | Potency [12] | Potency [13] | Potency [14] | Potency [15] | Potency [16]
10.6% and 6.53%: max response [18]

Brc1ccccc1
inactive: Potency [1] | Potency [2] | Potency [3] | Potency [4] | Potency [5] | Potency [6] | Potency [7] | Potency [8] | Potency [9] | Potency [10] | Potency [11] | Potency [12] | Potency [13] | Potency [14] | Potency [15] | Potency [16] | Potency [17] | Potency [19] | Potency [20]
-12.3% and -4.99%: max response [18]

O=C=NC1CCCCC1
-7.8% and -5.15%: max response [18]
inactive: Potency [1] | Potency [2] | Potency [3] | Potency [4] | Potency [5] | Potency [6] | Potency [7] | Potency [8] | Potency [9] | Potency [10] | Potency [11] | Potency [12] | Potency [13] | Potency [14] | Potency [15] | Potency [16] | Potency [17] | Potency [19] | Potency [20]

CCN(CC)c1ccccc1
-5.5%: max response [18]
inactive: Potency [1] | Potency [2] | Potency [3] | Potency [4] | Potency [5] | Potency [6] | Potency [7] | Potency [8] | Potency [9] | Potency [10] | Potency [11] | Potency [12] | Potency [13] | Potency [14] | Potency [15] | Potency [16] | Potency [17] | Potency [19] | Potency [20]

Clc1nc(Cl)nc(Cl)n1
-2.29% and -4.83%: max response [18]
inactive: Potency [1] | Potency [2] | Potency [3] | Potency [4] | Potency [5] | Potency [6] | Potency [7] | Potency [8] | Potency [9] | Potency [10] | Potency [11] | Potency [12] | Potency [13] | Potency [14] | Potency [15] | Potency [16] | Potency [17] | Potency [19] | Potency [20]

CCCSC(=O)Cl
-2.55%: max response [18]
inactive: Potency [1] | Potency [3] | Potency [4] | Potency [5] | Potency [6] | Potency [7] | Potency [8] | Potency [9] | Potency [10] | Potency [11] | Potency [12] | Potency [13] | Potency [14] | Potency [15] | Potency [16] | Potency [17] | Potency [19] | Potency [20]

OCC1CO1 (stereo not given)
inactive: Potency [1] | Potency [2] | Potency [3] | Potency [4] | Potency [5] | Potency [6] | Potency [7] | Potency [8] | Potency [9] | Potency [10] | Potency [11] | Potency [12] | Potency [13] | Potency [14] | Potency [15] | Potency [16] | Potency [17] | Potency [19] | Potency [20]
2.41% and -5.17%: max response [18]

O=NN(CCO)CCO
-0.955%: max response [18]
inactive: Potency [1] | Potency [2] | Potency [3] | Potency [4] | Potency [5] | Potency [6] | Potency [7] | Potency [8] | Potency [9] | Potency [10] | Potency [11] | Potency [12] | Potency [13] | Potency [14] | Potency [15] | Potency [16] | Potency [17] | Potency [19] | Potency [20]
